{
  "source": "PubChem BioAssay",
  "note": "“And” between values parts separate entries of the source, which are not always exact repeats. Identical values can stand only once. The source made the active and inactive calls. No rule for the calls is given here.",
  "data": [
    {"tested_on": "Aerobactin synthetase IucA (Klebsiella pneumoniae hvKP1)", "test": "IucA enzyme inhibition, primary screen, biochemical, Spectrum library (AID 1346200);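 also: 100% = wells without compound and 0% = wells lacking enzyme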", "details": "malachite green pyrophosphate, A620, at 8 µM, stronger effect = lower value", "values": [
      {"smiles": "NC(=O)NO", "activity remaining": "121% (inactive)"},
      {"smiles": "CCC1(c2ccccc2)C(=O)NCNC1=O", "activity remaining": "125% (inactive)"},
      {"smiles": "O=C1N=C(O)CN1/N=C/c1ccc(-c2ccc([N+](=O)[O-])cc2)o1", "activity remaining": "118% (inactive)"},
      {"smiles": "CC(C)C(=O)Nc1ccc([N+](=O)[O-])c(C(F)(F)F)c1", "activity remaining": "115% (inactive)"},
      {"smiles": "CCC1(C)CC(=O)NC1=O", "note": "(stereo unspecified)", "activity remaining": "123% (inactive)"},
      {"smiles": "O=C(O)c1cc(=O)c2c(Cl)cc(Cl)cc2[nH]1", "activity remaining": "103% (inactive)"},
      {"smiles": "NC(N)=NCCCCN=C(N)N", "activity remaining": "119% (inactive)"},
      {"smiles": "CN1C2CCC1CC(OC(c1ccccc1)c1ccccc1)C2", "note": "(stereo unspecified)", "activity remaining": "101% (inactive)"},
      {"smiles": "CC(CCc1ccccc1)NCC(O)c1ccc(O)c(C(N)=O)c1", "note": "(stereo unspecified)", "activity remaining": "121% (inactive)"},
      {"smiles": "N=C(N)c1ccc(OCCCCCOc2ccc(C(=N)N)cc2)cc1", "activity remaining": "98.2% (inactive)"},
      {"smiles": "Clc1cccc(Cl)c1NC1=NCCN1", "activity remaining": "119% (inactive)"},
      {"smiles": "O=C(O)c1ccccc1Nc1ccccc1", "activity remaining": "106% (inactive)"},
      {"smiles": "CCn1cc(C(=O)O)c(=O)c2cc3c(cc21)OCO3", "activity remaining": "109% (inactive)"},
      {"smiles": "C#CCN(C)Cc1ccccc1", "activity remaining": "122% (inactive)"},
      {"smiles": "CCCNCC(O)COc1ccccc1C(=O)CCc1ccccc1", "note": "(stereo unspecified)", "activity remaining": "104% (inactive)"},
      {"smiles": "C[N+](C)(C)CCO", "activity remaining": "126% (inactive)"},
      {"smiles": "NC12CC3CC(CC(C3)C1)C2", "activity remaining": "107% (inactive)"},
      {"smiles": "CCCCS(=N)(=O)CCC(N)C(=O)O", "note": "(stereo unspecified)", "activity remaining": "102% (inactive)"},
      {"smiles": "C[N+]1(CCCCC[N+]2(C)CCCC2)CCCC1", "activity remaining": "89.1% (inactive)"},
      {"smiles": "NCCCCC(=O)O", "activity remaining": "107% (inactive)"},
      {"smiles": "O=C(Nc1ccc([N+](=O)[O-])cc1Cl)c1cc(Cl)ccc1O", "activity remaining": "93.6% (inactive)"}
    ]},
    {"tested_on": "Aerobactin synthetase IucA (Klebsiella pneumoniae, hypervirulent)", "test": "biochemical IucA inhibition screen of LOPAC library by absorbance (AID 1346212);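 also: 100% = no compound wells and 0% = no enzyme wells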", "details": "IucA enzyme assay, absorbance (OD) readout; stronger effect = lower value; concentration not given here", "values": [
      {"smiles": "O=C1NCC2(CCN(CCc3ccccc3)CC2)O1", "remaining activity": "97.8% (inactive)"},
      {"smiles": "CC(C)(C)NCC(O)c1ccc(O)c(CO)c1", "note": "(stereo unspecified)", "remaining activity": "121% (inactive) and 104% (inactive)"},
      {"smiles": "CCCn1c(=O)c2[nH]c(C3CCCC3)nc2n(CCC)c1=O", "remaining activity": "76.9% (inactive)"},
      {"smiles": "O=C(O)/C=C/c1ccc(O)c(O)c1", "remaining activity": "117% (inactive)"},
      {"smiles": "CCCCC[C@H](CC(=O)NO)C(=O)N[C@H](C(=O)N1CCC[C@H]1CO)C(C)C", "remaining activity": "111% (inactive)"},
      {"smiles": "O=C(c1ccccc1)c1ccc2n1CCC2C(=O)O", "note": "(stereo unspecified)", "remaining activity": "120% (inactive)"},
      {"smiles": "O=C(O)C1=CC(=C(c2ccc(O)c(C(=O)O)c2)c2ccc(O)c(C(=O)O)c2)C=CC1=O", "remaining activity": "103% (inactive)"},
      {"smiles": "O=c1c(O)c(-c2ccc(O)c(O)c2)oc2cc(O)cc(O)c12", "remaining activity": "122% (inactive)"},
      {"smiles": "Nc1nc(N)c2nc(-c3ccccc3)c(N)nc2n1", "remaining activity": "93.9% (inactive)"},
      {"smiles": "CCN(CC)CC(=O)Nc1c(C)cccc1C", "remaining activity": "109% (inactive)"},
      {"smiles": "CCCC(C(=O)OCCN(CC)CC)(c1ccccc1)c1ccccc1", "remaining activity": "118% (inactive)"},
      {"smiles": "CN(C)c1nc(N(C)C)nc(N(C)C)n1", "remaining activity": "120% (inactive)"},
      {"smiles": "Cc1ccc(S(=O)(=O)NC(=O)NN2CCCCCC2)cc1", "remaining activity": "91.6% (inactive)"},
      {"smiles": "OCCN1CCN(CCCN2c3ccccc3Sc3ccc(Cl)cc32)CC1", "remaining activity": "112% (inactive)"},
      {"smiles": "CC(=O)Nc1nnc(S(N)(=O)=O)s1", "remaining activity": "113% (inactive)"},
      {"smiles": "CN=C(N)NCCC[C@H](N)C(=O)O", "remaining activity": "111% (inactive)"},
      {"smiles": "CN(C)CCOC(=O)COc1ccc(Cl)cc1", "remaining activity": "112% (inactive)"},
      {"smiles": "CN=C(NC#N)NCCSCc1nc[nH]c1C", "remaining activity": "116% (inactive)"},
      {"smiles": "C=CCc1ccccc1OCC(O)CNC(C)C", "note": "(stereo unspecified)", "remaining activity": "91.4% (inactive)"},
      {"smiles": "NC(=O)NO", "remaining activity": "117% (inactive)"},
      {"smiles": "CCC1(c2ccccc2)C(=O)NCNC1=O", "remaining activity": "75.1% (inactive)"},
      {"smiles": "O=C1N=C(O)CN1/N=C/c1ccc(-c2ccc([N+](=O)[O-])cc2)o1", "remaining activity": "100% (inactive)"},
      {"smiles": "CC(C)C(=O)Nc1ccc([N+](=O)[O-])c(C(F)(F)F)c1", "remaining activity": "97.1% (inactive)"},
      {"smiles": "CCC1(C)CC(=O)NC1=O", "note": "(stereo unspecified)", "remaining activity": "85.2% (inactive)"},
      {"smiles": "O=C(O)c1cc(=O)c2c(Cl)cc(Cl)cc2[nH]1", "remaining activity": "110% (inactive)"},
      {"smiles": "NC(N)=NCCCCN=C(N)N", "remaining activity": "90.7% (inactive)"},
      {"smiles": "CN1C2CCC1CC(OC(c1ccccc1)c1ccccc1)C2", "note": "(stereo unspecified)", "remaining activity": "113% (inactive)"},
      {"smiles": "CC(CCc1ccccc1)NCC(O)c1ccc(O)c(C(N)=O)c1", "note": "(stereo unspecified)", "remaining activity": "112% (inactive)"},
      {"smiles": "N=C(N)c1ccc(OCCCCCOc2ccc(C(=N)N)cc2)cc1", "remaining activity": "122% (inactive)"},
      {"smiles": "Clc1cccc(Cl)c1NC1=NCCN1", "remaining activity": "122% (inactive)"},
      {"smiles": "O=C(O)c1ccccc1Nc1ccccc1", "remaining activity": "108% (inactive)"},
      {"smiles": "CCn1cc(C(=O)O)c(=O)c2cc3c(cc21)OCO3", "remaining activity": "95.5% (inactive)"},
      {"smiles": "C#CCN(C)Cc1ccccc1", "remaining activity": "80.8% (inactive)"},
      {"smiles": "CCCNCC(O)COc1ccccc1C(=O)CCc1ccccc1", "note": "(stereo unspecified)", "remaining activity": "112% (inactive)"},
      {"smiles": "C[N+](C)(C)CCO", "remaining activity": "112% (inactive)"},
      {"smiles": "NC12CC3CC(CC(C3)C1)C2", "remaining activity": "119% (inactive)"},
      {"smiles": "CCCCS(=N)(=O)CCC(N)C(=O)O", "note": "(stereo unspecified)", "remaining activity": "84.7% (inactive)"},
      {"smiles": "C[N+]1(CCCCC[N+]2(C)CCCC2)CCCC1", "remaining activity": "119% (inactive)"},
      {"smiles": "NCCCCC(=O)O", "remaining activity": "104% (inactive)"},
      {"smiles": "O=C(Nc1ccc([N+](=O)[O-])cc1Cl)c1cc(Cl)ccc1O", "remaining activity": "113% (inactive)"}
    ]}
  ]
}
